Out of some 400,000 compounds screened, about 1,900 (0.47%) were called active. Another 14% or so got no clear call; they are omitted. No rule for the calls is given here. The sample as a whole holds a higher share of actives than the screen did.

Chain of Ataxin-2 (Homo sapiens) (Q99700 whole entry): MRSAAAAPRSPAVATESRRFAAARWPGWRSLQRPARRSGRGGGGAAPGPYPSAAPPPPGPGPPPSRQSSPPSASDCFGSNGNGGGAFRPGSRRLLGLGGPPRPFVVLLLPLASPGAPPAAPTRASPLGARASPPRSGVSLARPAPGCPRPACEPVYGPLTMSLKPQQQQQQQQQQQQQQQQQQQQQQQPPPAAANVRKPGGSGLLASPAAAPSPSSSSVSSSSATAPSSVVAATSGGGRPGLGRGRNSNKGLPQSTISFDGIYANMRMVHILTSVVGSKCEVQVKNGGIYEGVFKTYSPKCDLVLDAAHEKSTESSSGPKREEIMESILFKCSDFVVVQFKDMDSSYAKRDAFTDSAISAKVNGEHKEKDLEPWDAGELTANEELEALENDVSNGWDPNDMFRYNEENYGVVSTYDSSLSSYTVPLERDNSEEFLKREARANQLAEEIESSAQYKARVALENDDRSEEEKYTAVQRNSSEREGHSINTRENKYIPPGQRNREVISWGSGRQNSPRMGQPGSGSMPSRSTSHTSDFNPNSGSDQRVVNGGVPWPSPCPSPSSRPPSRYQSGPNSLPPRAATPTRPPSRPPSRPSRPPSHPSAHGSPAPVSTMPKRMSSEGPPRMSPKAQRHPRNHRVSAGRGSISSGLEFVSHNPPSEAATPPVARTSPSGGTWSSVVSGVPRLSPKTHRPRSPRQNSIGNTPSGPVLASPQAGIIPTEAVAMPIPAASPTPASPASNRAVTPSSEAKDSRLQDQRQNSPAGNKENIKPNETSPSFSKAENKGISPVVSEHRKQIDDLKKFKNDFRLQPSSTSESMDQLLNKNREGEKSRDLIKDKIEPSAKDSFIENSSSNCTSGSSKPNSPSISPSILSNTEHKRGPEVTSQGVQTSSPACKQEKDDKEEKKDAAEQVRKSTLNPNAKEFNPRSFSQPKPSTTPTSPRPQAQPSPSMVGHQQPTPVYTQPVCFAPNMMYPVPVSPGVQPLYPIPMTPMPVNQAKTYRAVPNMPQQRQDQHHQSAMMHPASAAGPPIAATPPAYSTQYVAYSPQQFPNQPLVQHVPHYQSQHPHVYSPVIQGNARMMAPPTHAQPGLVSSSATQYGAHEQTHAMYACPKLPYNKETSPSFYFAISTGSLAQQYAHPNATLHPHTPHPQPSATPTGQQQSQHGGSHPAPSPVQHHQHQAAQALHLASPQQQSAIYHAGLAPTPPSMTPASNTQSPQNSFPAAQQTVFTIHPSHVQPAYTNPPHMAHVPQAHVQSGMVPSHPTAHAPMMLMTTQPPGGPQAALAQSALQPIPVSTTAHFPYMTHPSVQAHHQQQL

This assay concerns the target Ataxin-2 (Homo sapiens) (UniProt Q99700). The assay is described as follows: qHTS for Inhibitors of ATXN expression. Type of assay: functional.
Consider `Cc1cc(/C=C2\C(=O)NC(=O)N(Cc3ccccc3Cl)C2=O)c(C)n1-c1ccc(C(=O)O)cc1`, for which the Potency result is “inactive”.

Consider `O=C(CN1C(=O)CN=C(c2ccccc2)c2ccccc21)Nc1cccc(C(F)(F)F)c1`, for which the Potency was 31.6 µM (active).

Consider `CCCCN1C(=O)/C(=C/NNC(=O)c2ccncc2)C(=O)NC1=S`, for which the Potency result was “inactive”.

On to `O=C(Cc1cc(=O)oc2cc(O)ccc12)NN=Cc1ccc(N(CCCl)CCCl)cc1`, for which the Potency entry was “inactive”.

As for `CCC(C)NC(=O)c1c(N)n(CC2CCCO2)c2nc3ccccc3nc12` (configuration not stated), the Potency result was “inactive”.

Take `CN(c1ccc(O)cc1)c1ccc([N+](=O)[O-])c2nonc12`: the Potency was 20 µM (active).

With `COCCCNC(=O)c1c(NC(=O)c2ccccc2Cl)n(Cc2ccccc2)c2nc3ccccc3nc12`, the Potency entry was “inactive”.

As to `CCN1C(=O)C(=CNNC(=O)c2ccncc2)C(=O)N(CC)C1=S`, the Potency entry was “inactive”.

With `Nc1c(C(=O)NCC2CCCO2)c2nc3ccccc3nc2n1Cc1ccco1` (configuration not stated), the Potency entry was “inactive”.

As for `CN(C)CC(C(=O)Cc1ccccc1)c1ccccc1` (configuration not stated), the Potency was 25.1 µM (active).

With `COc1ccc(Nc2nc(N)nc(CSc3nc4ccccc4s3)n2)cc1`, the Potency was 39.8 µM (active).

As to `Cc1ccc(CN2CCCC(C(=O)c3cccc(C(F)(F)F)c3)C2)o1` (configuration not stated), the Potency result is “inactive”.

Take `C=C1C(=O)OC2CC3(C)OC3CCC(C)=CC(OC(C)=O)C12` (configuration not stated): the Potency is 33.6 µM (active).

For the compound `CCOc1c(Cl)cc(CNC(C)C(O)c2ccccc2)cc1OC` (configuration not stated), the Potency entry is “inactive”.

On to `Cc1cccc(N2C(=O)NC(=O)/C(=C/c3cc4c(cc3[N+](=O)[O-])OCO4)C2=O)c1`, for which the Potency result was “inactive”.

For `Cc1n[nH]c2ccc(-c3cncc(OC[C@@H](N)Cc4c[nH]c5ccccc45)c3)cc12`, the Potency was 11.2 µM (active).

For `CCC1(OC(=O)CN)C(=O)OCc2c1cc1n(c2=O)Cc2cc3ccccc3nc2-1` (configuration not stated), the Potency entry was “inactive”.

As for `COCCCn1c(N)c(C(=O)NCc2ccco2)c2nc3ccccc3nc21`, the Potency result was “inactive”.

As for `CCCC[C@@H](C)C[C@@H](C)C(=O)N(C)[C@@H](CC(C)C)C(=O)N[C@H](C(=O)N(C)[C@H](C(=O)N1C[C@@H](O)C[C@H]1C(=O)N1C(=O)C=C[C@@H]1C)C(C)C)C(C)OC(C)=O` (some centres not stated), the Potency is 10 µM (active).

As for `COc1cccc(C(c2nnnn2C(C)(C)C)N2CCC3(CC2)C(=O)NCN3c2ccccc2)c1OC` (configuration not stated), the Potency was 39.8 µM (active).

Take `Clc1ccc(COC(Cn2ccnc2)c2ccc(Cl)cc2Cl)cc1` (configuration not stated): the Potency is 39.8 µM (active).

`COP(=O)(OC)c1nc(-c2ccc([N+](=O)[O-])cc2)oc1N1CCCCC1`: the Potency entry was “inactive”.

For `CCCCn1c(NC(=O)c2ccc(Br)o2)c(C(=O)OCC)c2nc3ccccc3nc21`, the Potency result is “inactive”.

For the compound `CCCCn1c(NC(=O)c2ccco2)c(C(=O)OCC)c2nc3ccccc3nc21`, the Potency result is “inactive”.

Turning to `CC[n+]1c(/C=C/C=C/c2ccc(N(C)C)cc2)sc2ccccc21`, the Potency was 5.32 µM (active).

Regarding `COC1CCC(OC2CC(C3(C)CCC4(CC(O)C(C)C(C(C)/C=C(\C)C(=O)C(C)CC(C)C(=O)O)O4)O3)OC3(OC(C4OC(O)(CO)C(C)CC4C)CC3C)C2C)OC1C` (configuration not stated), the Potency is 0.562 µM (active).

For the compound `Cc1nc2ccc(N3CCN(C)CC3)cc2nc1C`, the Potency result is “inactive”.

Regarding `Cc1cc2c(C(F)(F)F)cc(=O)oc2c2c1NCCC2`, the Potency entry was “inactive”.

Regarding `Nc1c(C(=O)Nc2ccc(Cl)cc2)sc2nc3c(cc12)N1CCC3CC1`, the Potency result is “inactive”.

Regarding `CNCCC(Oc1ccc(C(F)(F)F)cc1)c1ccccc1` (configuration not stated), the Potency was 31.6 µM (active).

As for `C/C(=C\c1ccc(N(C)C)cc1)[N+](=O)[O-]`, the Potency was 22.4 µM (active).

Regarding `Nc1c(C(=O)NCCN2CCOCC2)c2nc3ccccc3nc2n1Cc1ccco1`, the Potency entry was “inactive”.

Regarding `CCN(CCCl)c1cc(CN(C)C)cc(NC(=O)c2ccc(C(=O)Nc3cc(CN(C)C)cc(N(CC)CCCl)c3)cc2)c1`, the Potency is 20 µM (active).

Regarding `Cc1cccc(OP(N)(=O)Oc2cccc(C)c2)c1`, the Potency entry is “inactive”.

`O=C1NC(=S)N(c2ccccc2F)C(=O)/C1=C\c1cccs1`: the Potency was 31.6 µM (active).

For `O=[N+]([O-])c1ccc(N(CCO)CCO)c2c1no[n+]2[O-]`, the Potency was 17.8 µM (active).

Regarding `CC[C@@]1(O)C(=O)OCc2c1cc1n(c2=O)Cc2cc3c(NC(=O)CN)cccc3nc2-1`, the Potency entry is “inactive”.

Take `CCOC(=O)[C@]12Cc3ccccc3[C@H]1N(C(C)C)C(=O)c1cc(OC)ccc12`: the Potency is 17.8 µM (active).

With `COCCNC(=O)c1c(NC(=O)c2ccco2)n(Cc2ccccc2)c2nc3ccccc3nc12`, the Potency entry is “inactive”.

With `ClCCN(CCCl)c1ccc(C=Cc2ccncn2)cc1`, the Potency result was “inactive”.

As for `O=[N+]([O-])c1ccc(N2CCOCC2)c2c1no[n+]2[O-]`, the Potency is 3.98 µM (active).

For the compound `CCOP(=O)(OCC)c1nc(-c2cccc3ccccc23)oc1N1CCOCC1`, the Potency entry was “inactive”.

As to `Cc1ccc(OCCOc2cccc(C=C3C(=O)NC(=O)NC3=O)c2)cc1`, the Potency entry was “inactive”.

As to `CCOC(=O)c1c(C)n(Cc2ccccc2)c2ccc(OCC(O)CNC(C)(C)C)cc12` (configuration not stated), the Potency was 25.1 µM (active).

Consider `CCn1nc(-c2ccccc2)nc2c(=O)n(C)c(=O)nc1-2`, for which the Potency is 20 µM (active).

Take `Cc1cccc(C)c1-n1nnnc1C(c1ccnc2ccccc12)N1CCC2(CC1)C(=O)NCN2c1ccccc1` (configuration not stated): the Potency was 39.8 µM (active).

On to `O=c1ccc2cc(OC3O[C@H](CO)[C@@H](O)[C@H](O)[C@H]3O)c(O)cc2o1` (some centres not stated), for which the Potency entry was “inactive”.

Take `COCCNC(=O)c1c(N)n(Cc2ccco2)c2nc3ccccc3nc12`: the Potency result was “inactive”.

Take `CCOc1ccc(N2C(=O)NC(=O)/C(=C\c3ccccc3[N+](=O)[O-])C2=O)cc1`: the Potency result was “inactive”.

As to `C[C@@]12CC[C@H](O)C[C@@H]1CC[C@H]1[C@H]2CC[C@@]2(C)[C@@H](C3=CC(=O)OC3)CC[C@]12O`, the Potency is 0.708 µM (active).

Regarding `Nc1ccc2c3c(cccc13)-c1ccccc1-2`, the Potency result was “inactive”.

As to `COc1ccc(C2CC(c3cccs3)=NN2c2nc(C)c(C(C)=O)s2)cc1OC` (configuration not stated), the Potency entry was “inactive”.

With `c1ccc(-c2cc(-c3ccccc3)[n+](-c3ccccc3)c(-c3ccccc3)c2)cc1`, the Potency is 25.1 µM (active).

For the compound `C=C(C=O)CC1CC(O)[C@]2(C)OC3CC4OC5C[C@]6(C)O[C@]7(C)CCC8OC9C[C@]%10(C)OC%11C(C)=CC(=O)OC%11CC%10OC9C[C@@H](C)C8OC7CC6O[C@]5(C)CC5OC5C4OC3CC2O1` (some centres not stated), the Potency was 1.26 µM (active).

On to `Cc1cccc(C)c1-n1nnnc1C(C1CC1)N1CCC2(CC1)C(=O)NCN2c1ccccc1` (configuration not stated), for which the Potency was 39.8 µM (active).

On to `Fc1ccc(CNCCc2ccc3c(c2)OCO3)cc1`, for which the Potency result is “inactive”.

With `Clc1ccc2sc(C3CCNCC3)nc2c1`, the Potency entry was “inactive”.

(Values after ChEMBL document CHEMBL1201862, “PubChem BioAssay data set” (2004).)
